SARS PLP yeast: blocks SARS-CoV papain-like protease in a yeast assay; S. cerevisiae expressing SARS-CoV PLpro, growth rescue; actives 0.19% (n = 330,000); Potency, µM (doses to about 32.9 µM), for inactives: at the top dose activity, positive = growth rescue, actives largely listed as activators; calls by dose curve; also: potency is read from the fitted curve at half-maximal effect; 0% is about no effect; nearly all actives have a fitted effect of over 55% in size
Sm TGR block: inhibitors of Schistosoma mansoni thioredoxin glutathione reductase. actives 3% (n = 360,000). Q962Y6. Potency, µM (titrated, usually from 114 µM), for inactives: at the highest dose activity change, negative = inhibition, most hits filed as inhibitors. purified TGR, DTNB reduction, TNB absorbance 405 nm; also: potency is read from the fitted curve at half-maximal effect; % is scaled to controls: 0 for no effect and ±100 for the full control effect; nearly all actives have a fitted effect of over 60% in size
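Kinetic colorimetric format: TGR-catalysed, NADPH-driven DTNB reduction monitored via TNB absorbance. Enzyme dispensed at 20 nM; compound exposure 15 min at room temperature before reaction start.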
HCV inhibitor: blocks hepatitis C virus; Huh7.5.1 HCVcc-Cre infection, luciferase reporter, 44 h; Potency, µM (top dose mostly 41.8 µM), inactives show top-dose activity change, negative = inhibition, usual class: inhibitors; actives 3.4% (n = 340,000); AID 651820; also: potency is read from the fitted curve at half-maximal effect; % is scaled to controls: 0 for no effect and ±100 for the full control effect
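Cells seeded at 1,000/well and cultured 4 h, then compounds added followed by HCVcc-Cre virus (~0.5 moi). After 44 h further culture, luciferase substrate was added, plates held 15 min at room temperature, and luminescence read for 15 sec.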
Pf growth 96h: P. falciparum growth inhibition at 96 hour, primary screen for plastid delayed-death inhibitors. Potency, µM (top dose mostly 28.7 µM), inactives show at the top dose activity change, negative = inhibition, usual class: inhibitors. AID 504834. actives 6.9% (n = 320,000). P. falciparum luciferase reporter growth, 96 h; also: potency is read from the fitted curve at half-maximal effect; % is scaled to controls: 0 for no effect and ±100 for the full control effect
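P. falciparum expressing integrated firefly luciferase grown in erythrocytes (2% hematocrit, 0.05% parasitemia final) with compounds for 96 hours at 37 C, 5% CO2. Growth inhibition read as loss of luminescence after adding luciferase detection reagent.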
HCMV inh: blocks human cytomegalovirus replication | activity change, negative = inhibition, % at 57.5 µM | AID 1259415 | HFF cells, HCMV-luciferase reporter, 72 h; active compounds read low | actives 4.5% (n = 410,000); in the data active = activity change below about -60%; inconclusive = no clear call, values can overlap the other calls; inactive = above about -39%; also: % is scaled to controls: 0 for no effect and ±100 for the full control effect
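Human foreskin fibroblasts infected with luciferase-reporter HCMV at MOI 1 PFU/cell, compounds at two doses. Luciferase measured 72 h post infection; normalized to buffer-only basal and Salinomycin (10uM) controls.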
Pf growth 48h: inhibits P. falciparum growth in the first generation, 48 h | AID 504832 | actives 5.9% (n = 310,000) | Potency, µM (titrated, usually from 28.7 µM), without a hit: at the highest dose activity change, negative = inhibition, hits mostly inhibitors | P. falciparum luciferase growth in erythrocytes, 48 h; also: potency is read from the fitted curve at half-maximal effect; % is scaled to controls: 0 for no effect and ±100 for the full control effect
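Growth was read as firefly luciferase luminescence after a 48 h, 37 C, 5% CO2 exposure of compounds to reporter-bearing P. falciparum cultures (0.1% parasitemia, 2% hematocrit final) in Albumax-supplemented RPMI 1640.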
Starred values were filed as active, the others as inactive; ? = inconclusive; . = not tested or not shown; + = active, no number; [ ] = remark or other dose. A selection: hits, their analogues and other compounds. The true share with any hit is near 15%. Unless noted, calls follow the shape of the dose curve; as a rule, active = well fitted curve in the direction sought with a large enough effect; inconclusive = small, poorly fitted or top-dose-only effect, or another doubt; inactive = no such curve, though single readings can be large; an effect the other way counts as inactive or inconclusive.

SMILES | SARS PLP yeast | Sm TGR block | HCV inhibitor | Pf growth 96h | HCMV inh | Pf growth 48h
CCNS(=O)(=O)c1ccc(CCC(=O)Nc2cc(Cl)ccc2Oc2ccccc2)cc1 | -3.4% | -3.0% | 10µM* | 8.28µM* | ? | ?
CCNc1nc(NCC)n2c(SCC(=O)Nc3cccc(F)c3)nnc2n1 | -7.1% | -0.8% | -7.3% | -22.8% | -22.4 | ?
C[C@@H](C(=O)O)[C@@H]1C[C@@]1(C)[C@@H](NC(=O)OCc1ccccc1)c1ccccc1 | -0.6% | 0.8% | -7.4%[8.37 µM] | -15.2% | -10.0 | 32.1%
Cc1ccccc1CC1(CO)CCCN(Cc2ccccc2Cl)C1 (stereo unspecified) | -2.7% | 25.1µM* | 12.6% | ? | 3.3 | -26.8%
O=C(NCc1ccco1)c1ccc2c(c1)N(Cc1ccccc1F)C(=O)c1ccccc1S2(=O)=O | . | -15.2% | . | . | -66.1* | .
Cc1csc2ncc(C(=O)NCc3ccco3)c(=O)n12 | -1.4% | 44.7µM* | -3.8% | 45.6% | -25.7 | -4.6%
CC(=O)N1CCc2cc(Br)cc(S(=O)(=O)CCC(=O)N3CCN(c4ccccc4Cl)CC3)c21 | . | -14.2% | . | . | 9.6 | .
COc1ccc(N(CC(=O)NCCC2=CCCCC2)S(=O)(=O)c2ccccc2F)cc1 | -3.8% | 6.8% | ? | 10.4µM* | ? | ?
Cc1[nH]nc(-c2ccc(O)cc2O)c1-c1ccc(Cl)cc1 | -10.4% | -6.3% | ? | 4.3% | -71.5* | 39.0%
CN(C(=O)Cn1cnc2onc(-c3ccc(F)cc3)c2c1=O)c1ccccc1Cl | . | 5.8% | . | . | -6.1 | .
Cc1ccccc1-c1nc(CS(=O)CC(=O)NCCc2ccc(Cl)cc2)c(C)o1 (stereo unspecified) | 2.1% | 28.2µM* | ? | 2.5% | -13.7 | 4.9%
c1ccc(-c2ccccc2OCCCCn2ccnc2)cc1 | 2.2% | ? | -11.1% | ? | -20.7 | 11.7µM*
Cc1ccc(S(=O)(=O)NC(Cc2ccccc2)C(=O)NN)cc1 (stereo unspecified) | 6.2% | -10.2% | 4.5% | -9.9% | 8.8 | 33.0%
Cc1cc(C(F)(F)F)nn1CC(=O)NCc1ccccc1 | -11.3% | -12.7% | -3.0% | 7.38µM* | -37.7 | .
O=C(Nc1ccc2ccccc2c1)N1CCN(c2ncccc2C(F)(F)F)CC1 | -5.8% | -1.6% | ? | ? | 8.9 | ?
O=C(NCC(c1ccco1)N1CCN(c2ccc(F)cc2)CC1)c1cccs1 (stereo unspecified) | 2.6% | -15.5% | -25.3% | ? | 6.0 | -9.0%
CN1C2CCC1C(C(=O)Oc1ccccc1)C(c1ccc(Cl)cc1)C2 (stereo unspecified) | . | . | . | . | -76.7* | .
CC1CC(C)CN(C(C(=O)NC2CCCCC2)c2ccnc3ccccc23)C1 (stereo unspecified) | . | . | . | . | -21.0 | .
CC1(C)CC(=O)C(C=NCCN2CCN(C(=O)c3ccc(Br)cc3)CC2)=C(O)C1 | ? | 28.2µM* | 14.3% | -15.5% | 5.0 | -25.0%
Cc1ccc(C)c(-c2[nH]ncc2CN2CCCC(CO)(Cc3ccccc3C)C2)c1 (stereo unspecified) | 0.9% | 8.3% | 12.6µM* | ? | -8.1 | ?
CC(=O)Nc1ccc(S(=O)(=O)NCC(=O)OCC(=O)NCCc2ccccc2)cc1 | . | . | . | . | 31.4 | .
Cc1ccc(SCC(=O)OC(C)C(=O)NC2CCCCC2C)c(C)c1 (stereo unspecified) | 10.2% | -15.9% | 6.6% | ? | ? | -12.6%
Cc1nn(-c2ccccc2)c(N2CCCC2)c1/C=N/NC(=S)Nc1ccccc1F | -2.3% | -2.4% | ? | ? | -61.3* | 10.4µM*
Cc1ccc(/C=C2\SC(=S)N(Cc3ccccc3)C2=O)o1 | -1.1% | ? | ? | 0.0% | ? | ?

Assay outcomes: PubChem, National Center for Advancing Translational Sciences (NCATS)
